The values that follow come from PubChem BioAssay (NCATS).

Inconclusive results are not listed. Where a call stands in place of a potency, no number is given. Calls of active or inactive are those of the source. Calls come from the whole dose curve; as a rule, active = well fitted cell-killing curve with a large enough effect; inconclusive = small, poorly fitted or top-dose-only effect; inactive = flat fitted curve, though single readings scatter. Where a SMILES comes first, the peptide text is derived from it. Bridges are numbered along the chain shown (N, C = ends). [ ]: non-standard residue; d: D form. The star is where a group is joined. X1 = CCC(C)C(N)C1=NC(C(=O)*)CS1; dOrn = NCCC[C@@H](N)C(=O)O

The experiment is described as follows: Cellular viability qHTS for adrenocortical cancer (ACC) cell line NCI-H295R (AID 1963990). Note: nearly all actives have a fitted effect of over 60% in size. The conditions noted are these: CellTiter-Glo ATP luminescence, 48 h; series mostly up to 46.1 µM. The text has this: PI: Naris Nilubol, MD Surgical Oncology Program, National Cancer Institute (NCI) National Institute of Health (NIH), Bethesda, Maryland Adrenocortical cancer (ACC) is a rare malignancy with poor survival outcomes and few treatment options. Currently, mitotane is the only FDA-approved therapy for ACC. Although adjuvant radiation therapy is rarely utilized, it has the potential to improve survival in select cases. Through a quantitative high-throughput drug screen (qHTS), we identified auranofin (AF), a thioredoxin reductase (TXNRD) inhibitor, as a promising candidate drug. This study aims to evaluate whether AF can enhance the efficacy of radiation therapy in the treatment of ACC. Two human ACC cell lines, SW-13 and NCI-H295R, were screened using the National Center for Advancing Translational Sciences (NCATS) Pharmaceutical Collection (NPC) and the Mechanism Interrogation PlatE (MIPE) library (~4,991 compounds). CellTiter-Glo (Cat # G7570, Promega, Madison, WI) was utilized to measure cell viability. Described herein are the results of the corresponding viability assay.
PROTOCOL TABLE (as described by Inglese J, Shamu CE and Guy RK. 2007) SEQUENCE No. (e.g., 1, 2, 3, etc.); […] (e.g., Cells, Incubation, Reagent, etc.); VALUE; DESCRIPTION. 1; Cells; 5 uL; white, solid-bottom, 1536-well tissue-culture treated plates. 2; Time; overnight culture at 37C with 5% CO2. 3; Compounds and control; 23 nL; Kalypsis pin tool (Wako USA) equipped with a 1536-well pin head to transfer to the assay plates. 4; Time; 48 hours; 37C with 5% CO2. 5; Reagent; 4 uL; CellTiter-Glo luminescent substrate mix. 6; Time; 20 min at room temperature. 7; Detection; Luminescence; ViewLux plate reader NOTES (numbers refer to Sequence numbers above) 1. NCI-H295R cells were harvested from a T175 flask and resuspended in ITS-supplemented DMEM serum-free medium at a concentration of 300 000 cells/mL. Then 5 uL of resuspended cells were dispensed into each well of white, solid-bottom, 1536-well tissue-culture-treated plates using a multidrop combi dispenser. The plates were covered with stainless steel gasket lids. 2-3. The plates were cultured overnight at 37C with 5% CO2. Twenty-three nL of compounds (eight selected concentrations from the NPC / MIPE) or positive control (10 mM stock of bortezomib) in DMSO was transferred to each well of the assay plate using a pin tool (Kalypsys, San Diego, CA, USA). The final concentration of the compounds in the 5 uL assay volume ranged from 0.5 nM to 46 uM. 4-6. After 48 hours of incubation at 37C and 5% CO2, 4 uL of CellTilter-Glo luminescent substrate mix (Promega, Madison, WI, USA) was added to each well. Then the plates were incubated for 20 minutes at room temperature. 7. After incubation, luminescence was measured using a ViewLux plate reader (PerkinElmer, Waltham, MA, USA) with a clear filter was used to measure the number of metabolically competent cells. To determine compound activity in the qHTS assay, the titration-response data for each sample was plotted and modeled by a four-parameter logistic fit yielding IC50 and efficacy (maximal response) values. Raw plate reads for each titration point were normalized relative to positive control ([…], 100% inhibition) and DMSO-only wells (basal, 0%). REFERENCES: Inglese J, Shamu CE and Guy RK, Reporting data from high throughput screening of small molecule libraries, Nature Chemical Biology, 2007, 3(8): 438-441. doi.org/10.1038/nchembio0807-438.
As to `N#Cc1c(N)nc(N)nc1N[C@H](c1nc2c(F)ccc(Cl)c2c(=O)n1-c1cccnc1)C1CC1`, the Potency is 22.4 µM (active).

Consider `CCCCCC(N)=O`, for which the Potency entry was “inactive”.

In the case of `CCOC(=O)[C@H](CCc1ccccc1)N[C@@H](C)C(=O)N1C(=O)N(C)C[C@H]1C(=O)O`, the Potency entry was “inactive”.

For the molecule `O=c1cc(-c2ccc(O)cc2)oc2cc(O)cc(O)c12`, the Potency entry is “inactive”.

Regarding `CCNC(=O)[C@H]1O[C@@H](n2cnc3c(N)nc(NCCc4ccc(CCC(=O)O)cc4)nc32)[C@H](O)[C@@H]1O`, the Potency entry was “inactive”.

For `Cc1ccc(NC(=O)[C@H]2CCCN(C(=O)c3c(C)cccc3F)[C@H]2c2ccc(NC3CCCC3)cc2)cc1C(F)(F)F`, the Potency entry is “inactive”.

Consider `CC(C)(C)c1cc(C(=O)O)c(NC(=O)Nc2ccc3[nH]ncc3c2)s1`, for which the Potency result is “inactive”.

With `CCN(CC)CCN`, the Potency result was “inactive”.

On to `CC1=CC(=O)c2ccccc2C1=O`, for which the Potency entry was “inactive”.

Regarding `N#C/C(=C1\SCC(c2ccccc2Cl)S1)n1ccnc1` (stereo not given), the Potency entry is “inactive”.

On to `CCOC(=O)C1=C(C)NC2=C(C(=O)CC(C)(C)C2)C1c1ccc(-c2ccccc2)cc1` (stereo not given), for which the Potency is 10 µM (active).

Consider `COc1ccc(CC2=NN3C([C@@H](CCc4ccccc4)[C@@H](C)O)=NC(C)C3C(=O)N2)cc1OC` (stereo not given in full), for which the Potency entry is “inactive”.

For `O=C1c2cccc(O)c2C(=O)c2c(O)cccc21`, the Potency result is “inactive”.

With `CCO[C@@H]1O[C@H](C(COCc2ccccc2)OCc2ccccc2)[C@H](OCc2ccccc2)[C@H]1O` (stereo not given in full), the Potency was 23.1 µM (active).

Take `Cc1cc(Nc2cc(N3CCN(C)CC3)nc(Sc3ccc(NC(=O)C4CC4)cc3)n2)n[nH]1`: the Potency is 15.8 µM (active).

Turning to `Cc1[nH]c(/C=C2\C(=O)Nc3ccc(S(=O)(=O)Cc4c(Cl)cccc4Cl)cc32)c(C)c1C(=O)N1CCC[C@@H]1CN1CCCC1`, the Potency is 7.08 µM (active).

Regarding `C=C1C(=O)O[C@@H]2[C@H]3C(C)=CC[C@@]34O[C@@]4(C)CC[C@@H]12`, the Potency is 17.8 µM (active).

For `CCC(C)C(N)C1=NC(C(=O)N[C@@H](CC(C)C)C(=O)N[C@H](CCC(=O)O)C(=O)N[C@H](C(=O)N[C@H]2CCCCNC(=O)[C@H](CC(N)=O)NC(=O)[C@@H](CC(=O)O)NC(=O)[C@H](Cc3cnc[nH]3)NC(=O)[C@@H](Cc3ccccc3)NC(=O)[C@H]([C@@H](C)CC)NC(=O)[C@@H](CCCN)NC2=O)[C@@H](C)CC)CS1` (stereo not given in full) (X1-L[dE]IK[dOrn]I[dF]H[dD]N; lactam 4-C), the Potency entry was “inactive”.

As for `OC[C@H]1O[C@@H]2O[C@H]3[C@H](O)[C@@H](O)[C@@H](O[C@H]4[C@H](O)[C@@H](O)[C@@H](O[C@H]5[C@H](O)[C@@H](O)[C@@H](O[C@H]6[C@H](O)[C@@H](O)[C@@H](O[C@H]7[C@H](O)[C@@H](O)[C@@H](O[C@H]8[C@H](O)[C@@H](O)[C@@H](O[C@H]1[C@H](O)[C@H]2O)O[C@@H]8CO)O[C@@H]7CO)O[C@@H]6CO)O[C@@H]5CO)O[C@@H]4CO)O[C@@H]3CO`, the Potency entry was “inactive”.

Consider `CCCCOCCOCCOCc1cc2c(cc1CCC)OCO2`, for which the Potency entry was “inactive”.

On to `FC(F)(F)c1ccc(CNc2ccc(Cc3c[nH]c4ncccc34)cn2)cc1`, for which the Potency is 11.2 µM (active).

Take `COc1ccc2[nH]c(S(=O)Cc3ncc(C)c(OC)c3C)nc2n1` (stereo not given): the Potency result was “inactive”.

On to `O=C(O)CCCCCC(=O)NN=C1CCCC1`, for which the Potency entry was “inactive”.

`O=C(O)CN1C(=O)c2cccc3cccc(c23)C1=O`: the Potency result is “inactive”.

Turning to `O=C(CCNNC(=O)c1ccncc1)NCc1ccccc1`, the Potency result was “inactive”.

In the case of `Nc1ncnc(Nc2ccc(OCc3ccccc3)c(Cl)c2)c1/C=N/OCCN1CCOCC1`, the Potency is 15.8 µM (active).

`O=C(Nc1ccccc1-c1cn2c(CN3CCNCC3)csc2n1)c1cnc2ccccc2n1`: the Potency was 7.08 µM (active).

Regarding `CCNCCc1ccc(CN(CC)c2cc(OC)ccc2[C@@H]2CCc3cc(O)ccc3C2)cc1`, the Potency was 3.98 µM (active).

As for `CC(=O)OCC(=O)[C@@]12N=C(C)O[C@@H]1C[C@H]1[C@@H]3CCC4=CC(=O)C=C[C@]4(C)[C@H]3[C@@H](O)C[C@@]12C`, the Potency entry was “inactive”.

Consider `O=C(O)Cc1ccccc1Oc1ccc(Cl)cc1Cl`, for which the Potency result is “inactive”.

In the case of `CC(C)C[C@H](NC(=O)CNC(=O)c1cc(Cl)ccc1Cl)B(O)O`, the Potency was 0.398 µM (active).

For the molecule `Nc1ccc(S(=O)(=O)NCc2ccccc2)cc1`, the Potency result was “inactive”.

On to `C=CCc1cccc(/C=N/NC(=O)CN2CCN(Cc3ccccc3)CC2)c1O`, for which the Potency is 10 µM (active).

Consider `CCCCNC(=O)NS(=O)(=O)c1ccc(N)cc1`, for which the Potency result was “inactive”.

For the molecule `CC1(C)OC[C@@H]2O[C@@]3(C(=O)O)OC(C)(C)O[C@H]3[C@@H]2O1`, the Potency result is “inactive”.

Regarding `CN(C(=O)c1ccc(F)cc1C(F)(F)F)C1CCN(c2nnc(-c3ccnn3C)c3ccccc23)CC1`, the Potency result was “inactive”.

Take `O=C1CCC(N2C(=O)c3ccccc3C2=O)C(=O)N1` (stereo not given): the Potency result is “inactive”.

On to `CCOc1cc(C(=O)Nc2ccc(Cl)c(-c3nc4ccccc4[nH]3)c2)cc(OCC)c1OCC`, for which the Potency result is “inactive”.

In the case of `NC(=O)C1CCCc2c1[nH]c1ccc(Cl)cc21` (stereo not given), the Potency entry is “inactive”.

In the case of `O=C(O)CCC(=O)Nc1ccc(S(=O)(=O)Nc2nccs2)cc1`, the Potency result is “inactive”.
